In PubChem BioAssay AID651644 (National Center for Advancing Translational Sciences (NCATS), 2012) one finds Potency and activity change, negative = less growth data, which are given here for 49 compounds.

In all, about 360,000 compounds went through this assay and about 750 (0.21%) were called active. Where a call stands in place of a potency, no number is given. Roughly 2% stayed inconclusive and do not appear here. Many of the other results were omitted from the sample, so actives are more common in it than they were. A number with no mark means an inactive call. The call rests on the fitted dose curve; in most records, active means well fitted falling curve with a large enough effect; inconclusive means small, poorly fitted or top-dose-only effect; inactive means no such curve, though single readings can be large or run the other way.
Potency means the concentration at half of the fitted maximal effect.

A short description of the experiment: qHTS Assay for Inhibitors of the HIV-1 protein Vpr. Further: nearly all actives have a fitted effect of over 50% in size. Conditions: S. pombe RE007 Vpr strain, BacTiter-Glo ATP luminescence, 24 h; series mostly up to 92.2 µM. The text has this:
Human immunodeficiency virus type 1 (HIV-1), the causative agent of AIDS, contains a protein called viral protein R (Vpr) that plays an important role in the viral life cycle and the pathogenesis of HIV-1.
These Vpr specific activities include cytoplasmic-nuclear shuttling, induction of cell cycle G2 arrest and cell killing. The cytoplasmic-nuclear shuttling is believed to participate in nuclear transport of the proviral integration complex (PIC). The cell cycle G2 arrest induced by Vpr is thought to suppress human immune functions by preventing T cell clonal expansion and to provide an optimized cellular environment for maximal levels of viral replication. In addition, Vpr induces apoptosis, which may contribute to the depletion of CD4 T cells in HIV-infected patients. Since the Vpr-specific activities have been linked to such clinical manifestation of AIDS as activation of viral replication, suppression of host immune responses and depletion of CD4+ T-lymphocytes, identification of new molecular probes that can inhibit the Vpr activities could potentially provide a new approach to reduce Vpr-mediated detrimental effects in HIV-infected patients, and thus prolong patient's lives. Currently, there are no anti-Vpr drugs.
A fission yeast (Schizosaccharomyces pombe) model system for the Vpr studies has been developed which measures HIV-1 Vpr-induced cell death. This assay will be used for to screen the NIH Molecular Libraries Small Molecule Repository (MLSMR) identify small molecule HIV-1 Vpr inhibitors.
NIH Chemical Genomics Center [NCGC]
NIH Molecular Libraries Probe Centers Network [MLPCN]
Assay Submitter (PI): Richard Zhao, University of Maryland
The fission yeast RE007 strain was used, which carries a single integrated copy of HIV-1 vpr gene in the yeast chromosome. The starting culture was frozen stock 100ul of yeast RE007 in 150ml of *PMG+AL medium, Incubation in 30 degree plus 99% humidity for 18 hours. Next day dispensed 2.5ul of PMG+AL medium in each well to 1536 well white solid plate, then 23nL compound were delivered to each well using a pin tool. Check OD for overnight culture and add cell density at 0.01 for each well, incubation in 30 degree plus 99% humidity for 24 hours. After add 5 ul of *BacTiter/Glo detect reagent to each well at room temperature for 5 minutes then to red out results with Viewlux CCD camera.
Consider `O=S(=O)(c1ccc2c(c1)OCCO2)N1CCc2ccccc21`, for which the Potency entry is “inactive”. On to `Cc1ccc(C)c(-n2cc(CN3CCN(C(=O)c4ncn[nH]4)CC3)c(-c3ccccc3)n2)c1`, for which the Potency entry was “inactive”. The same measure, in the same setting: the value for `O=C1CSC(=S)N1/N=C/c1ccc(O)c([N+](=O)[O-])c1` was 28.2 µM (active); that for `O=C(NNC1CC(=O)N(c2cccc(Cl)c2)C1=O)c1cccnc1` (centres undefined) was “inactive”; that for `CCOc1ccc(NC(=O)c2ccc(NC(=O)C3CCCO3)cc2)cc1` (centres undefined) was “inactive”.

On to `CCCCCCCCc1c(O)nc(-n2[nH]c(C)c(CCO)c2=O)[nH]c1=O`, for which the Potency entry is “inactive”. On to `Cc1nn(CCCC(=O)NCc2ccccc2Cl)c(=O)c2nccn12`, for which the Potency entry is “inactive”. Turning to `COc1ccc(N=Nc2c(-c3ccc(OC)cc3)[nH]oc2=O)cc1`, the Potency result is “inactive”. Still for that read-out and setting: under `Cc1ccc(S(=O)(=O)NCC(=O)N(CC(=O)NC(C)(C)C)Cc2cccs2)cc1` stands “inactive”. For `CC1Cc2ccccc2N1C(=O)c1cc2sccc2n1Cc1ccccc1` (centres undefined), the Potency result was “inactive”. In the case of `CC(C)Nc1ncnc2c1ncn2[C@H]1CN(Cc2ccncc2)C[C@@H](CO)O1`, the activity change, negative = less growth is 1.71% [at 18.4 µM]. In the case of `CCc1ccc2oc(-c3ccc(N)cc3)nc2c1`, the Potency was 11.2 µM (active).

Turning to `Cc1c(C(=O)OCC(=O)N(CCC#N)c2ccccc2)oc2c1ccc1ccccc12`, the Potency entry is “inactive”. Still for that read-out and setting: the value for `CC(NC(=O)COC(=O)c1ccc(Cl)cc1O)c1ccc(F)cc1` (centres undefined) was “inactive”; that for `O=C(Cn1nnc2ccccc2c1=O)Nc1cc(C(F)(F)F)ccc1N1CCOCC1` was “inactive”. Same read-out and setting: under `COc1ccccc1N1CCN(S(=O)(=O)c2ccc3c(c2)NC(=O)CS3)CC1` stands “inactive”; under `CC1CCc2c(sc3nc4n(c(=O)c23)CCS4)C1` (centres undefined), 12.6 µM (active); under `COc1cccc(NCCC(=O)c2cccc([N+](=O)[O-])c2)c1`, “inactive”. For `CCOc1ccc(-c2ccc(SCC(=O)N3CCOCC3)nn2)cc1`, the Potency result was “inactive”. The same measure, in the same setting: under `COc1ccc(-c2cc(C3CCN(c4ncccc4[N+](=O)[O-])CC3)[nH]n2)cc1` stands “inactive”. On to `O=C(N/C(=C/c1ccc(Cl)cc1)C(=O)N1CCCCC1)c1ccco1`, for which the Potency result is “inactive”. Still for that read-out and setting: the value for `CC(C)OC(=O)c1ccc(NCc2cc(O)ccc2O)cc1Cl` was 28.2 µM (active). On the same count and under the same terms, the value for `O=S1(=O)CCOC[C@H](CC2CCCCC2)N1Cc1ccc(F)cc1` was “inactive”; that for `COc1ccc(CN2C(=O)C(CC(=O)NCc3cccc4ccccc34)CC(C(=O)N3CCOCC3)=C2C)cc1` (centres undefined) was “inactive”. Regarding `O=C1COc2ccc(C(=O)COC(=O)CCOc3ccccc3)cc2N1`, the Potency result was “inactive”. On to `O=C(NC(c1ccc(-c2ccccc2)cc1)c1cnccn1)C1CCN(CCOc2ccc(Cl)cc2Cl)CC1` (centres undefined), for which the activity change, negative = less growth is -8.16% [at 18.4 µM]. As for `COc1ccc(CCN2C(=O)CC(N3CCC(C(N)=O)CC3)C2=O)cc1OC` (centres undefined), the Potency entry was “inactive”. On to `CCn1ncc(C2=NOC(C(=O)N3CCN(c4ccccc4)CC3)C2)c1C` (centres undefined), for which the Potency result is “inactive”. As to `Cc1ccc(S(=O)(=O)N(CC(O)CN2C(=O)NC(C)(C)C2=O)c2cccc([N+](=O)[O-])c2)cc1` (centres undefined), the Potency entry is “inactive”. As for `COC(=O)C1CCN(C(=O)COC(=O)c2cc(S(=O)(=O)N3CCOCC3)ccc2C)CC1`, the Potency result is “inactive”. Same read-out and setting: under `CC1CCN(C(NC(=O)c2ccco2)C(=O)c2ccccc2)CC1` (centres undefined) stands “inactive”; under `COc1ccc(N=C2C=CC(=O)O2)cc1`, 8.91 µM (active).

With `CCOC(=O)c1ccc(N2C(=O)CC(N3CCC(C(=O)OCC)CC3)C2=O)cc1` (centres undefined), the Potency was 12.6 µM (active). For the compound `CCc1nnc(NC(=O)CSCc2cc(=O)n3cc(C)sc3n2)s1`, the Potency entry is “inactive”. The same measure, in the same setting: under `O=C(Nc1ccccc1)c1nnsc1S(=O)(=O)c1ccc(Cl)cc1` stands 6.31 µM (active). Same read-out and setting: the value for `CN1CCN(C(=O)c2ccccc2NC(=O)COc2ccccc2Cl)CC1` was “inactive”.

As for `O=C(CCn1nnnc1CN1CCOCC1)N1CCC(c2ccccc2Cl)C1` (centres undefined), the Potency entry was “inactive”. On the same count and under the same terms, under `COc1ccc(C(O)C(O)(C(=O)OC(C)C)c2ccc(C)cc2)cc1` (centres undefined) stands “inactive”. Take `CSCCC(NS(=O)(=O)c1ccc2c(c1)oc(=O)n2C)C(=O)NC1CCCc2ccccc21` (centres undefined): the Potency result was “inactive”. Consider `CCCOc1ccc(NC(=O)CC2C(=O)N(C)C(=S)N2Cc2ccc3c(c2)OCO3)cc1` (centres undefined), for which the Potency entry is “inactive”. Still for that read-out and setting: the value for `O=C(Nc1nnc(C2COc3ccccc3O2)o1)c1ccc(F)cc1` (centres undefined) was “inactive”; that for `CCOC(=O)N(Cc1ccccc1)C1CC1` was “inactive”.

For the compound `O=C(O)c1ccc(NN=CC2=C(N3CCOCC3)/C(=C/c3ccccc3)CC2)cc1`, the Potency is 35.5 µM (active). Same read-out and setting: under `O=C(CP(=O)(c1ccccc1)c1ccccc1)N1CCOCC1` stands “inactive”.

For the compound `O=c1c2ccccc2ncn1CCc1ccncc1`, the Potency result is “inactive”. As for `O=C(O)CCCn1cc(NC(=O)COc2cccc(Cl)c2)cn1`, the Potency result was “inactive”. The same measure, in the same setting: the value for `CCn1cc(C(=O)N[C@@H](C)C(=O)NCCO)c(=O)c2cc3c(cc21)OCO3` was “inactive”; that for `CC(=O)NC(CC(=O)Nc1cccc(S(=O)(=O)N2CCCC2)c1)c1ccccc1` (centres undefined) was “inactive”. Same read-out and setting: the value for `CCOC(=O)c1sc(C)c2c1NC(C)(c1cccc3ccccc13)NC2=O` (centres undefined) was “inactive”.
